The values below come from the supplement of paper PMC12340641.

In all, about 1,000 compounds were measured (“relative growth recovery (pomalidomide 10 uM = 100%, DMSO = 0%)”: median about -1.6, highest 2% from about 21 on). The sample as a whole holds a higher share of the highest values than the screen did.

The assay has as its system HEK293FT dCK*-IKZF1. Kind of assay: relative growth recovery (pomalidomide 10 uM = 100%, DMSO = 0%); higher = more growth rescue (IKZF1 fusion degradation). The settings on record: compound concentration: 5 uM; AraC concentration: 0.3 uM; overnight pretreatment + 4 days AraC. The procedure: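 Growth recovery screen of the molecular-glue-like (Specs) library. HEK293FT cells expressing a dCK*-IKZF1 fusion (primary) or dCK* alone (counter) were pretreated overnight with compound at 5 uM, then given 0.3 uM AraC for 4 days. Hoechst nuclei were counted by imaging. Primary: normalised to pomalidomide (100%) and DMSO (0%), mean of 2 replicates. Counter: normalised to no-AraC (100%) and AraC+DMSO (0%), single replicate.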
For the compound `COc1ccc(C(=O)Nc2ccc(S(=O)(=O)Nc3cc(OC)nc(OC)n3)cc2)c(OC)c1`, the relative growth recovery is 3.94%.
As for `CN1CCN(CC(=O)N2CCC(c3cccc(Nc4ncc(-c5ccccc5)s4)n3)CC2)CC1`, the figure is -17.9%.
As for `CC(=O)Nc1ccc(S(=O)(=O)Nc2cc(C)nc(C)n2)cc1`, the figure is -1.14%; as for `CC(C)N(C(=O)CN1CCOC(c2cccc(Nc3nccs3)n2)C1)C1CCCCC1` (configuration not stated), -2.24%; as for `Cc1nn(C)c(C)c1/C=C/C(=O)N1CCC(c2cc3ccccc3c(Nc3nccs3)n2)CC1`, 51.1%.
Turning to `COc1cc(NS(=O)(=O)c2ccc(NC(=O)c3ccc(Br)o3)cc2)nc(OC)n1`, the relative growth recovery is 2.29%.
For the compound `Cc1cc(C)nc(NS(=O)(=O)c2ccc(NC(=O)c3ccc(S(=O)(=O)N(C)C)cc3)cc2)n1`, the relative growth recovery was -5.78%.
Turning to `Cc1cc(Cl)ccc1OC(C)C(=O)Nc1ccc(S(=O)(=O)Nc2ccccn2)cc1` (configuration not stated), the relative growth recovery was 0.47%.
As for `Cc1cnc(Nc2cccc(C3CCN(C(=O)CC4CCCCC4)CC3)n2)s1`, the figure is -13.5%.
As for `Cc1nc(Nc2cccc(C3CCN(C(=O)CCc4c(C)n[nH]c4C)CC3)n2)sc1C`, the figure is 26%; as for `O=C1CCC(N2C(=O)c3cc(F)c(N4CCC(Cn5cc(C(=O)O)cn5)CC4)cc3C2=O)C(=O)N1` (configuration not stated), -2%; as for `O=S(=O)(Nc1ccc(S(=O)(=O)Nc2ncccn2)cc1)c1ccc(Cl)cc1`, -4.2%.
`Cc1cc(C)nc(NS(=O)(=O)c2ccc(NC(=O)CSc3nc4c(cc3C#N)CCC4)cc2)n1`: the relative growth recovery is -6.17%.
As for `CCOCc1ccc(C(=O)N2CCC(c3cccc(Nc4ncc(C)s4)n3)CC2)cc1`, the figure is 29.5%; as for `Cc1ccnc(NS(=O)(=O)c2ccc(NC(=O)Cc3ccc(Cl)cc3)cc2)n1`, 2.92%.
For the compound `Cc1nc(/C=C/C(=O)N2CCC(c3cc4ccccc4c(Nc4nccs4)n3)CC2)cs1`, the relative growth recovery is -17.8%.
As for `O=C(Nc1ccc(S(=O)(=O)Nc2ncccn2)cc1)C(F)(F)F`, the figure is 12.6%; as for `Cc1cnc(Nc2cccc(C3CN(C(=O)C4CCCCC4)CCO3)n2)s1` (configuration not stated), -11.7%.
As for `Cn1nccc1/C=C/C(=O)N1CCCC(c2csc(Nc3ccccn3)n2)C1` (configuration not stated), the figure is 40.9%.
On to `COc1ccc(Cl)c2c1[nH]c1nc(SCC(=O)Nc3ccc(Cl)cc3)nnc12`, for which the relative growth recovery is 2.88%.
Next, `CCc1ccccc1OCC(=O)Nc1ccc(S(=O)(=O)Nc2nc(C)cc(C)n2)cc1`: -4.88%; `Cc1csc(Nc2cccc(C3CN(C(=O)CCc4nc(C)no4)CCO3)n2)n1` (configuration not stated): 5.6%; `Cc1ccc(Nc2nc(-c3sc(NC(=O)c4ccccc4)nc3C)cs2)nc1`: 111%.
For `O=C1CCC(N2C(=O)c3cccc(NC[C@H]4CC[C@H](C(=O)O)CC4)c3C2=O)C(=O)N1` (some centres not stated), the relative growth recovery came to 50.3%.
Regarding `Nc1ccc(Oc2ccc3c(c2)C(=O)N(c2ccccc2)C3=O)cc1`, the relative growth recovery was 2.54%.
On to `Cc1cccc(C)c1OCC(=O)Nc1ccc(S(=O)(=O)Nc2ncccn2)cc1`, for which the relative growth recovery was 1.77%.
Next, `O=C(C1CCCCC1)N1CCOC(c2cccc(Nc3ncc(Cc4ccccc4)s3)n2)C1` (configuration not stated): 2.33%.
